Rows were chosen to be rich in hits. Some 3.5% of all compounds tested hit in one or more screens of this group.
MITF inh: human MITF inhibition, primary screen; O75030; AlphaScreen MITF homodimerization, bead proximity signal; inhibition, % at 2.6 µM; 650,000 compounds, 0.91% hits; in the data active = inhibition above about 50%;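 also: 0% = vehicle wells with protein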
Target sequence (O75030 whole entry, looked up): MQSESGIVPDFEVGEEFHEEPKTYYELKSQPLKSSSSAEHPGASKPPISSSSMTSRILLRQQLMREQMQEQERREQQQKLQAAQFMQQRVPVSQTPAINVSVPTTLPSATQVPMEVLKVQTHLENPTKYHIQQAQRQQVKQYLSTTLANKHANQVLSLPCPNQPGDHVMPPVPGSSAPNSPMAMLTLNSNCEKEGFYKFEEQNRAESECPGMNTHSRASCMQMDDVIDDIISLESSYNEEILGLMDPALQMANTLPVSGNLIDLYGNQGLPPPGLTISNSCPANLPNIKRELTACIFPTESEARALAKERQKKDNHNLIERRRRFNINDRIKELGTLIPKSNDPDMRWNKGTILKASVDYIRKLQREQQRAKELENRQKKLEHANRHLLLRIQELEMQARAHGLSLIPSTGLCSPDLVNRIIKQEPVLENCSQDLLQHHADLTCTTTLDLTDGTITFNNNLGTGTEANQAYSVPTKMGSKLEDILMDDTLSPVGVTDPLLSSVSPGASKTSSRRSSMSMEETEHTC
TEAD-YAP inh: TEAD-YAP interaction inhibition; 640,000 compounds, 1.4% hits; HEK-TIYL cells, TEAD-Gal4/YAP UAS-luciferase luminescence; AID 1259422; inhibition, % at 9.12 µM; in the data active = inhibition above about 32%;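 also: 0% = median of test compound wells and 100% = reference inhibitor wells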
GPR151 ag: activators of human GPR151; 650,000 compounds, 1% hits; activation, % at 11.2 µM; Q8TDV0; PathHunter beta-arrestin GPR151 cells, luminescence; AID 1508602; in the data active = activation above about 4.9%;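 also: 0% = median of compound wells and 100% = cells with positive control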
FBW7 act: activators of human E3 ligase FBW7 | Q969H0 | AlphaScreen FBW7–phospho-cyclin E peptide binding, activator screen | normalized activity (activation), % at 26.1 µM | 650,000 compounds, 0.13% hits; in the data active = normalized activity above about 1.9%;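 also: purified mutant Fbw7 with reduced substrate affinity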
Active calls of the source: *; ! = not confirmed by another sample.

SMILES | MITF inh | TEAD-YAP inh | GPR151 ag | FBW7 act
COc1cccc(C=O)c1OS(=O)(=O)c1ccc(Cl)cc1 | -5 | 11 | 1 | 0
CCN1/C(=C/c2cccc[n+]2C)Sc2ccccc21 | -2 | 46* | 2 | 0
Cc1nnc2sc(-c3ccc(NC(=O)C(C)(C)C)cc3)nn12 | 1 | 40* | -1 | 0
FC(F)(F)c1cccc(N2N=C(c3ccc(Br)cc3)CC2c2ccccc2Cl)c1 (stereo unspecified) | -78 | 15 | 0 | 0
Cc1ccc(NS(=O)(=O)c2cc(F)ccc2CN2C(=O)c3cccnc3C2=O)nc1 | 13 | -1 | 3 | 0
COc1cc(C=O)c(Cl)cc1OCc1ccccc1 | -7 | -31 | -2 | 0
CNC(=O)c1ccccc1Nc1cc(NC(=O)Cc2ccccc2)ncc1C(F)(F)F | -24 | 72* | 3 | 0
COc1ccc(CN2CCOc3ccc(CN4C[C@@H](C)O[C@@H](C)C4)cc3C2)cc1OC | 12 | 9 | 2 | -1
Cc1ccc(NS(=O)(=O)c2ccc(NS(=O)(=O)c3ccc(F)cc3)cc2)c(C)c1 | 1 | 12 | 3 | 0
COc1cc(/C=N/NC(=O)c2n[nH]c3c2CCC3)ccc1O | 10 | 47* | 2 | 0
O=C(COC(=O)CCc1nc2ccccc2s1)NCCCN1CCCC1=O | -7 | -2 | -2 | 0
O=C(c1cc2c(ccc3ccccc32)oc1=O)N1CCCC1 | 2 | -3 | 0 | 3.2*
Cc1ccc2c(c1)N(C(=O)Cc1ccccc1)C(C)(C)c1ssc(=S)c1-2 | 31 | -10 | 0 | -1
CN(C)C(=O)c1cccc2c1NC(c1ccc([N+](=O)[O-])cc1)C1CC=CC21 (stereo unspecified) | 4 | 1 | 0 | 0
CCc1cc(-c2onc(C)c2-c2ccc(OC)cc2)c(O)cc1OC | 16 | 45* | 0 | 0
CCN(CC)c1nc(NCc2ccccc2)nc(Nc2cnccn2)n1 | -4 | -14 | -2 | 0
COc1cc2nc(SCC(=O)NCCc3ccccc3)n(CCc3ccc(S(N)(=O)=O)cc3)c(=O)c2cc1OC | -6 | -2 | -1 | 0
CN(C)c1ccc(/C=N\NC(=O)c2cc(N)ccc2O)cc1 | 64* | 9 | 0 | 0
O=C(N/N=C/c1ccc(O)c2ncccc12)c1ccco1 | 104* | -33 | 1 | 0
CS(=O)(=O)N(Cc1ccco1)C1CCN(CCc2cccs2)CC1 | 4 | 5 | 0 | 0
CCSCCOC(=O)C1=C(C)NC2=C(C(=O)C(C(=O)OC)C(C)C2)C1c1c(F)cccc1Cl (stereo unspecified) | 0 | -15 | 1 | 1.9*
Cc1[nH]n(-c2ccccc2)c(=O)c1/C=N/Nc1nnc(C)c(=O)[nH]1 | 101* | 15 | 0 | 0
NC(N)=NC(N)=Nc1cccc([N+](=O)[O-])c1 | 5 | -4 | 1 | 0
CCOC(=O)C(=N\O)/C(C)=N/NC(=O)CC#N | 71* | -6 | -1 | 0
O=C(Cn1nnc(-c2ccccc2)n1)N/N=C/c1ccccc1C(F)(F)F | 12 | 0 | 1 | 0
SMILES | MITF inh | TEAD-YAP inh | GPR151 ag | FBW7 act
Cc1nc(NCc2ccc(F)cc2)c2c(C)c(C)sc2n1 | 8 | 35* | 1 | 0
CCOC(=O)C1CCN(S(=O)(=O)c2cc3c(cc2C)n(C)c(=O)c(=O)n3C)CC1 | 3 | -2 | 1 | 1
COc1cccc(C(=O)Nc2nnc(C3CCCCC3)s2)c1OC | 16 | -59 | -2 | 0
Cn1cnc(-c2ccccc2Nc2nc(Nc3ccc(N4CCOCC4)cc3)ncc2Cl)n1 | 27 | 33* | 1 | -1
Cn1cc(-c2ccc3cnc(Nc4ccc(-n5ccnc5)cc4)nc3c2)cn1 | 7 | 72* | -1 | 0
CCc1cccc(C)c1NC(=O)COc1ccc(Br)cc1 | -9 | 15 | 1 | 0
N#Cc1ccc(C(=O)Nc2ccc(Br)cn2)c(F)c1 | -14 | -17 | -1 | 0
COc1ccc(OC)c(N(CC(=O)Nc2ccccc2F)S(C)(=O)=O)c1 | 2 | 6 | 2 | 0
Cc1cccc(C)c1NC(=O)CSc1nc2ccc(NC(=O)c3cccc4ccccc34)cc2s1 | 7 | -7 | -1 | 0
CCN(Cc1ccccc1)S(=O)(=O)c1cc(C(=O)Nc2ccc(Cl)c(Cl)c2)ccc1F | 12 | 55* | 1 | 0
CCc1nc(SCC(=O)Nc2ccc(OC)c(OC)c2)[nH]c(=O)c1C | -7 | 17 | 0 | 0
Cc1ccc(CNC(=O)c2cnc3ccccn23)o1 | 27 | -23 | -1 | 2.1*
COc1ccc(OC)c(C2C(C(=O)Nc3ccc(F)cc3)=C(C)NC3=C2C(=O)CC(c2ccccc2)C3)c1 (stereo unspecified) | -2 | 5 | 0 | 0
C/C(=N\NC(=S)NCCc1ccccc1)c1ccccn1 | 26 | 88* | 1 | -1
Oc1ccc(-c2cnn3ccc(NCc4cccnc4)nc23)cc1 | -5 | 35* | 0 | 0
CCCOC(=O)C1=C(C)NC2=C(C(=O)CC(c3ccc(OC)c(OC)c3)C2)C1c1ccccc1C (stereo unspecified) | -7 | 0 | 1 | 0
CCOC(=O)c1ccc(-n2c(C)cc(/C=N/Nc3ccccn3)c2C)cc1 | 8 | -24 | 1 | 0
NC(=O)c1cc(NC(=O)/C=C\C(=O)O)ccc1N1CCOCC1 | 2 | 8 | 0 | 0
O=C(NCc1ccco1)c1cc(=O)[nH]c(=O)[nH]1 | -6 | -3 | 3 | 0
CS(=O)(=O)Nc1cccc(-c2ccnc(Nc3ccc(-n4cncn4)cc3)n2)c1 | 12 | 91* | 2 | 0
COc1cc(C2C=C(c3cccs3)Nc3ncnn32)cc(OC)c1OC (stereo unspecified) | 18 | 65* | -1 | 0
CSc1nc2c([nH]c3ccccc32)c(=O)n1C | 1 | 2 | -1 | 1
CC(=O)N(C1=C(Cl)C(=O)c2ccccc2C1=O)c1ccc(Br)cc1 | 18 | 11 | 0 | 0
Cc1cccc(/C=N/Nc2nncc3ccccc23)c1 | -6 | 67* | -6 | 0
O=C(/C=C/c1ccccc1Cl)Nc1cccc(O)c1 | 11 | 38* | -2 | 0
SMILES | MITF inh | TEAD-YAP inh | GPR151 ag | FBW7 act
CN(C)c1ccc(NC2=C([N+](=O)[O-])C(=O)c3ccccc32)cc1 | 86* | 2 | -2 | -1
COc1ccc(F)cc1C(=O)C1CCCN(C2CCN(Cc3ccccn3)CC2)C1 (stereo unspecified) | 8 | 21 | 1 | 0
Cc1ccc(C)c(CSc2nc3ccsc3c(=O)n2CCCCC(=O)O)c1 | 2 | 57* | 0 | 0
COc1ccc(C)cc1NC(=O)CCSCCC(=O)Nc1cc(C)ccc1OC | 1 | 33* | 1 | 0
COc1cc(C(=O)/C=C/c2cccc(F)c2)ccc1O | 8 | 56* | 4 | 0
COc1cccc(-n2nc(C(=O)NCCN3CCOCC3)c3ccccc3c2=O)c1 | -4 | 1 | 4 | 0
C/C(=N\NC(=O)Nc1ccccc1)c1ccc(O)cc1 | 14 | -22 | 2 | 0
COC(=O)CNC(=O)c1ccc([N+](=O)[O-])c(C)c1 | -11 | 1 | -2 | 0
CCOC(=O)c1cccc2c1N[C@@H](c1ccc(C(=O)O)cc1)[C@H]1CC=C[C@@H]21 | 76* | 8 | 0 | -1
